# RORg inh: ROR gamma (mouse) transcription inhibition; P51450; Drosophila S2 Gal4-RORgamma UAS-luciferase reporter, 20 h; Potency, µM (titrated, usually from 53.6 µM), for inactives: top-dose activity change, negative = inhibition, hits mostly inhibitors; hit rate 5.4% among 310,000; AID 2551; also: nearly all actives have a fitted effect of over 60% in size
#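 Schneider cells (Drosophila), stable Gal4 DBD–ROR gamma + UAS-luc; 1 hr cmpd preincubation; Cu2+ induction 700 uM final; 20 hr ambient; luminescence.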
# TDP1 inh: TDP1 (human) enzyme inhibition; recombinant TDP1, AlphaScreen DNA substrate cleavage; AID 485290; Potency, µM (series often up to 130 µM), without a hit: at the top dose activity change, negative = inhibition, most hits filed as inhibitors; hit rate 0.28% among 350,000; Q9NUW8; also: nearly all actives have a fitted effect of over 40% in size
# Target sequence (Q9NUW8 whole entry, looked up): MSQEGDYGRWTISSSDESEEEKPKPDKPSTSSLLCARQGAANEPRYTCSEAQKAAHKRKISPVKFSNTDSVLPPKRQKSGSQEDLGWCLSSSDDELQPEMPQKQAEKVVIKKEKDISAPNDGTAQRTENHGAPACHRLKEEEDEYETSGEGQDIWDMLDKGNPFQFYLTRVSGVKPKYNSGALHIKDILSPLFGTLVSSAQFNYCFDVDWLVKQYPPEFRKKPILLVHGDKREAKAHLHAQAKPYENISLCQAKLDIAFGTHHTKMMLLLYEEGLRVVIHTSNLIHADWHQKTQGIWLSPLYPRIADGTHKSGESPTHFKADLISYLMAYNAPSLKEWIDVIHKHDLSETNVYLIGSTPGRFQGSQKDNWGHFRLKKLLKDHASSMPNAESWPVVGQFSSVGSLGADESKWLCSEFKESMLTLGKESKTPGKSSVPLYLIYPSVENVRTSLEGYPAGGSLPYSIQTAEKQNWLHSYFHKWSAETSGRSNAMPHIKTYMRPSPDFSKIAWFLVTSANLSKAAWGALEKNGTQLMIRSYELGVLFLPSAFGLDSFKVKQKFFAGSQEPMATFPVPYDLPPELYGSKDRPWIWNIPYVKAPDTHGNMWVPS
#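 E. coli-derived human Tdp1, 1 nM final. Cpd preinc 15 min RT; substrate 15 nM final, 5 min RT; AS bead mix 10 ug/ml final, 10 min RT. Signal loss = tyrosine-FITC cleavage. No-enzyme wells = max signal.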
# TDP1 cell CPT: DT40-hTDP1 cell growth loss with CPT. chicken DT40 Tdp1-/-;hTDP1 cells + 20 nM CPT, ATP luminescence, 48 h. Potency, µM (titrated, usually from 46.2 µM), for inactives: at the highest dose activity change, negative = growth inhibition, actives largely listed as inhibitors. hit rate 12% among 420,000. AID 686979; also: nearly all actives have a fitted effect of over 55% in size
#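 Chicken DT40 Tdp1-/- cells complemented with human TDP1, 400 cells/well, exposed to compounds plus 20 nM camptothecin for at least 48 h at 37 C; viability read as ATP content by CellTiter-Glo luminescence.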
# DT40 TDP1 no CPT: qHTS for Inhibitors of human tyrosyl-DNA phosphodiesterase 1 (TDP1): qHTS in cells in absence of CPT; DT40 Tdp1-/- hTDP1 cells, no CPT, ATP luminescence, 48 h; Potency, µM (highest dose often 46.2 µM), without a hit: top-dose activity change, negative = growth inhibition, most hits filed as inhibitors; hit rate 15% among 420,000; AID 686978, 2013; also: nearly all actives have a fitted effect of over 55% in size
#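 Chicken DT40 Tdp1-/- cells stably complemented with human TDP1 were seeded at 400 cells/well with DMSO in place of 20 nM camptothecin. After compound pinning, cells grew at least 48 hr at 37 °C; viability read by CellTiter-Glo luminescence.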
# Gal4-VP16 FLuc: Gal4-VP16 reporter inhibition counter-screen; AID 2546; Potency, µM (highest dose often 53.6 µM), without a hit: at the highest dose activity, negative = inhibition, actives largely listed as inhibitors; Drosophila S2 Gal4-VP16 UAS-luciferase, luminescence, 20 h; hit rate 3.5% among 310,000;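 also: Gal4-VP16 expression switched on by copper sulfate through the metallothionein promoter; nearly all actives have a fitted effect of over 50% in size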
# An asterisk follows results filed as active; ? = inconclusive; · = not tested or not shown; [ ] = dose if it differs, or a comment. Hits are enriched below; roughly 19% of the tested compounds scored in any of these assays. Calls follow the shape of the dose curve; as a rule, active = well fitted curve in the direction sought with a large enough effect; inconclusive = small, poorly fitted or top-dose-only effect, or another doubt; inactive = no such curve, though single readings can be large; an effect the other way counts as inactive or inconclusive. % is scaled to controls: 0 for no effect and ±100 for the full control effect; potency is read from the fitted curve at half-maximal effect.
SMILES,RORg inh,TDP1 inh,TDP1 cell CPT,DT40 TDP1 no CPT,Gal4-VP16 FLuc
CCOC(=O)c1[nH]c(C)c(CCC(=O)NC(C)c2ccccc2)c1C (configuration not stated),·,2.7%,-1.5%,-16.2%,·
O=C(NCc1ccccc1)c1ccco1,-1.9%,3.7%,-19.7%,-9.9%,-8.9%
O=C(N/N=C/c1c[nH]c2ccccc12)c1ccn(Cc2ccc(Cl)cc2)n1,6.1%,7.3%,-3.0%,-28.9%,-2.3%
COC(=O)c1cc(-c2ccc(Cl)cc2)n(-c2ccc(S(N)(=O)=O)cc2)n1,28.3%,2.9%,5.6%,-20.1%,9.8%
NS(=O)(=O)c1ccc(CCNc2ncnc3sccc23)cc1,?,0.0%,7.31µM*,5.8µM*,3.98µM*
CCOc1ccccc1C=C1SC(=S)NC1=O,·,·,-27.5%,?,·
O=C1CCc2cc(NS(=O)(=O)c3ccc(F)cc3)cc3c2N1CCC3,·,0.0%,?,?,·
COc1cccc(NS(=O)(=O)c2ccc3[nH]c4c(c3c2)CCCCCC4)c1,·,11.0%,16.4µM*,20.6µM*,·
Cc1c(O)ccc2c3c(c(=O)oc12)CCCC3,25.1%,3.3%,?,?,-5.5%
C=CCn1c2ccccc2c2nnc(SCC(=O)O)nc21,-20.2%,·,-0.9%,-5.3%,2.2%
Cc1ccc(N2CCN(c3nc4ccccc4c4nnc(C)n34)CC2)c(C)c1,·,5.6%,-7.2%,-9.9%,·
C=CCn1c(=NC(=O)c2cccc(N3C(=O)CCC3=O)c2)sc2cccc(OC)c21,17.7%,0.0%,23.1µM*,14.6µM*,3.8%
COCc1cc(=O)[nH]c(SCC(=O)c2ccccc2)n1,-0.4%,3.8%,12.6%,-8.6%,-10.4%
Nc1nc(-c2cccc(Br)c2)cs1,?,-0.9%,-21.7%,-18.4%,24.0%
CCOC(=O)N1CCN(C2=C(NS(=O)(=O)c3ccc(Br)cc3)C(=O)c3ccccc3C2=O)CC1,·,·,11.6µM*,16.4µM*,·
O=C(CN1C(=O)COc2ccc(Cl)cc21)Nc1nccs1,·,-0.1%,-21.1%,-27.0%,·
CC(=O)c1ccc(N2C(=O)N(Cc3ccccc3C#N)c3ccccc3S2(=O)=O)cc1,·,9.3%,16.4µM*,?,·
COc1ccc(N2CCN(c3nc(Cl)nc(Nc4ccc(F)cc4)n3)CC2)cc1,?,7.6%,18.4µM*,18.4µM*,-11.9%
CCn1c2ccccc2c2cc(NC(=O)N3CCOCC3)ccc21,42.6%,2.3%,-22.1%,?,10.9%
Cc1cc(Oc2nc3c(C)cccn3c(=O)c2/C=C(\C#N)S(=O)(=O)c2ccc(Cl)cc2)ccc1Cl,22.2%,-2.6%,?,23.1µM*,-1.5%
CCOC(=O)c1cnc2ccc(OCC)cc2c1NCCCN1CCOCC1,4.7%,2.3%,18.4µM*,18.4µM*,-2.2%
Cn1c(SCc2nc3ccccc3[nH]2)nnc1-c1cccs1,4.3%,-3.9%,1.9%,1.9%,?
CC(/C=C/c1ccc2c(c1)OCO2)=N/NC(=O)c1ccncc1,5.62µM*,·,-5.9%,-23.5%,17.8µM*
Cc1cccc(N2CCN(C(=O)Cn3sc4nc(C)cc(C)c4c3=O)CC2C)c1 (configuration not stated),7.08µM*,9.2%,3.66µM*,4.61µM*,12.6µM*
O=C(O)c1ccc(OCCCCCCOC2CCCCO2)cc1 (configuration not stated),-13.0%,·,?,18.4µM*,1.5%
Cc1c(Br)c(=O)oc2c(Br)c(O)c(O)cc12,5.01µM*,5.1%,4.0%,7.3%,-20.0%
CCCCN(CC)C(=O)Cc1ccccc1OC,14.9%,1.5%,-25.9%,?,-6.4%
Cc1cc(=O)oc(C)c1C(=O)NC12CC3CC(CC(C3)C1)C2,-9.4%,-4.2%,-3.9%,-33.5%,-9.4%
O=C(NCC1CCCO1)c1ccccc1NS(=O)(=O)c1cc([N+](=O)[O-])ccc1Cl (configuration not stated),·,5.5%,14.6µM*,?,·

# Assay outcomes: PubChem, National Center for Advancing Translational Sciences (NCATS)
